# According to the supplement of paper PMC9694430:
# Experiments:
# Experiment in all cases: thermal shift delta Tm vs DMSO control; higher = stronger stabilization (binding)
# Details in all cases: 12.5 µM; protein concentration 2 µM
# LOC_OS01G57100-cb003 = tested on: LOC_OS01G57100-cb003
# Procedure, shortened: (§1)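 Rice kinase domain constructs, made in E. coli and purified, were placed in 96-well plates at 2 μM in 19.5 μl of 100 mM potassium phosphate pH 7.5, 150 mM NaCl, 10% glycerol and 5 × SYPRO Orange, with compound in DMSO. A temperature ramp from 25°C to 95°C at 0.05°C/s was used for differential scanning fluorimetry. The melting temperature shift is a triplicate mean compared with DMSO-only protein, derived from Boltzmann fits.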
# LOC_OS01G60330-cb001 = tested on: LOC_OS01G60330-cb001
# Procedure, shortened: as §1
# LOC_OS01G60700-cb002 = tested on: LOC_OS01G60700-cb002
# Procedure, shortened: as §1
# LOC_OS01G63280-cb003 = tested on: LOC_OS01G63280-cb003
# Procedure, shortened: as §1
# LOC_OS01G67340-cb003 = tested on: LOC_OS01G67340-cb003
# Procedure, shortened: as §1
# LOC_OS01G70970-cb002 = tested on: LOC_OS01G70970-cb002
# Procedure, shortened: as §1
# LOC_OS02G07810-cb001 = tested on: LOC_OS02G07810-cb001
# Procedure, shortened: as §1
# LOC_OS02G08530-cb003 = tested on: LOC_OS02G08530-cb003
# Procedure, shortened: as §1
# LOC_OS02G14120-cb001 = tested on: LOC_OS02G14120-cb001
# Procedure, shortened: as §1
# LOC_OS02G17970-cb001 = tested on: LOC_OS02G17970-cb001
# Procedure, shortened: as §1
# LOC_OS02G45750-cb003 = tested on: LOC_OS02G45750-cb003
# Procedure, shortened: as §1
# LOC_OS02G54510-cb004 = tested on: LOC_OS02G54510-cb004
# Procedure, shortened: as §1
# LOC_OS03G04050-cb001 = tested on: LOC_OS03G04050-cb001
# Procedure, shortened: as §1
# LOC_OS03G12390-cb001 = tested on: LOC_OS03G12390-cb001
# Procedure, shortened: as §1
# LOC_OS03G27990-cb004 = tested on: LOC_OS03G27990-cb004
# Procedure, shortened: as §1
# LOC_OS03G50450-cb001 = tested on: LOC_OS03G50450-cb001
# Procedure, shortened: as §1
# LOC_OS03G50810-cb003 = tested on: LOC_OS03G50810-cb003
# Procedure, shortened: as §1
# LOC_OS04G35114-cb001 = tested on: LOC_OS04G35114-cb001
# Procedure, shortened: as §1
# LOC_OS04G38480-cb003 = tested on: T1, LOC_OS04G38480-cb003
# T1 sequence (whole entry): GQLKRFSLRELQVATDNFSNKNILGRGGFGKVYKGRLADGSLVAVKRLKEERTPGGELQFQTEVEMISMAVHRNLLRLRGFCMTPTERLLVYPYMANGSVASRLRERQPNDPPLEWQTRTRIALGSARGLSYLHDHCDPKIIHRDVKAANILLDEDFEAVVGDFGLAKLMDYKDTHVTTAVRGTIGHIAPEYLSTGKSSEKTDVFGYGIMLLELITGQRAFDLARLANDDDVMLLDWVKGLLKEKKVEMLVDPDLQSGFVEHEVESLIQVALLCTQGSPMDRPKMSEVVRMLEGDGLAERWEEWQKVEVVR
# Procedure, shortened: as §1
# LOC_OS04G41100-cb001 = tested on: T2, LOC_OS04G41100-cb001
# T2 sequence (whole entry): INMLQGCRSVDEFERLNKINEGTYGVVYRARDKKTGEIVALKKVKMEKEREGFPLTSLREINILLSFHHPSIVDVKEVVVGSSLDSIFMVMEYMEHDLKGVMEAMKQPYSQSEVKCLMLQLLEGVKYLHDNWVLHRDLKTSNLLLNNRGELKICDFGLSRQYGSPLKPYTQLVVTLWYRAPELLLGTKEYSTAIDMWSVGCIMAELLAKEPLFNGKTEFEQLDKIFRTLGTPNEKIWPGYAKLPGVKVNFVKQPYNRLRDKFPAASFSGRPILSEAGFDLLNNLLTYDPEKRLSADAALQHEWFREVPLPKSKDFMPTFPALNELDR
# Procedure, shortened: as §1
# 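Note: purified Escherichia coli-expressed rice kinase domain construct.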
SMILES,thermal shift delta Tm (LOC_OS01G57100-cb003),thermal shift delta Tm (LOC_OS01G60330-cb001),thermal shift delta Tm (LOC_OS01G60700-cb002),thermal shift delta Tm (LOC_OS01G63280-cb003),thermal shift delta Tm (LOC_OS01G67340-cb003),thermal shift delta Tm (LOC_OS01G70970-cb002),thermal shift delta Tm (LOC_OS02G07810-cb001),thermal shift delta Tm (LOC_OS02G08530-cb003),thermal shift delta Tm (LOC_OS02G14120-cb001),thermal shift delta Tm (LOC_OS02G17970-cb001),thermal shift delta Tm (LOC_OS02G45750-cb003),thermal shift delta Tm (LOC_OS02G54510-cb004),thermal shift delta Tm (LOC_OS03G04050-cb001),thermal shift delta Tm (LOC_OS03G12390-cb001),thermal shift delta Tm (LOC_OS03G27990-cb004),thermal shift delta Tm (LOC_OS03G50450-cb001),thermal shift delta Tm (LOC_OS03G50810-cb003),thermal shift delta Tm (LOC_OS04G35114-cb001),thermal shift delta Tm (LOC_OS04G38480-cb003),thermal shift delta Tm (LOC_OS04G41100-cb001)
O=C(O)CCC(=O)Nc1ccc(Br)cn1 [Bikinin],3.66 °C,0.91 °C,0.53 °C,0.52 °C,0.6 °C,0.23 °C,0.66 °C,0.69 °C,0.3 °C,0.9 °C,0.64 °C,0.11 °C,0.3 °C,0.13 °C,0.19 °C,0.33 °C,0.43 °C,0.74 °C,1.47 °C,0.42 °C
"CCCS(=O)(=O)Nc1ccc(F)c(C(=O)c2c[nH]c3ncc(-c4ccc(Cl)cc4)cc23)c1F [Vemurafenib (PLX4032, RG7204)]",3.36 °C,10.2 °C,0.62 °C,14.8 °C,3.46 °C,3.78 °C,2.03 °C,1.07 °C,4.6 °C,1.48 °C,9.27 °C,1.86 °C,0.64 °C,4.44 °C,0.69 °C,1.54 °C,2.6 °C,4.48 °C,4.49 °C,0.68 °C
N#CC[C@H](C1CCCC1)n1cc(-c2ncnc3[nH]ccc23)cn1,0.48 °C,1.16 °C,0.62 °C,0.56 °C,0.07 °C,0.28 °C,1.11 °C,1.14 °C,3.58 °C,0.47 °C,0.42 °C,1.39 °C,0.15 °C,2.16 °C,0.41 °C,0.17 °C,0.46 °C,0.65 °C,1.14 °C,0.66 °C
O=C(Nc1cccc(Nc2ncc(Br)c(NCCc3cnc[nH]3)n2)c1)N1CCCC1,1.45 °C,12.3 °C,0.44 °C,0.73 °C,2 °C,9.39 °C,0.15 °C,2.7 °C,10.6 °C,0.3 °C,9.57 °C,1.18 °C,0.77 °C,2.81 °C,1.73 °C,6.39 °C,5.57 °C,5.16 °C,2.86 °C,2.52 °C
"Nc1nc2cc(-c3ccc4ncc(C(=O)N5CCOCC5)n4c3)ccc2o1 [Serabelisib (INK-1117,MLN-1117,TAK-117)]",1.55 °C,0.93 °C,0.36 °C,0.07 °C,1.26 °C,1.33 °C,0.05 °C,1.17 °C,2.02 °C,0.23 °C,1.65 °C,0.12 °C,0.57 °C,0.22 °C,0.37 °C,0.93 °C,0.42 °C,1.85 °C,0.6 °C,0.51 °C
CCn1c(=O)c(-c2cc[nH]n2)cc2c(C)nc(N)nc21,-0.09 °C,0.91 °C,0.72 °C,0.14 °C,0.34 °C,0.36 °C,0 °C,0.79 °C,0.62 °C,0.52 °C,0.15 °C,0.22 °C,0.35 °C,0.21 °C,0.09 °C,0.05 °C,0.28 °C,0.94 °C,0.82 °C,0.15 °C
"CC(C)(O)CNc1ncc(-c2ccnc(Nc3ccncc3)n2)c(CC2CC2)n1 [VPS34 inhibitor 1 (Compound 19, PIK-III analogue)]",1.59 °C,0.38 °C,0.34 °C,0.12 °C,-0.02 °C,0.5 °C,-0.03 °C,0.85 °C,4.52 °C,0.28 °C,2.27 °C,0.29 °C,0.5 °C,0.77 °C,0.32 °C,0.37 °C,0.9 °C,1.51 °C,1.97 °C,0.43 °C
O=c1cc(N2CCOCC2)oc2c(-c3cccc4c3sc3ccccc34)cccc12,0.74 °C,0.23 °C,-0.43 °C,-0.77 °C,-0.51 °C,-0.71 °C,-0.42 °C,0.52 °C,0.46 °C,0.12 °C,1.11 °C,0.33 °C,0.66 °C,-0.18 °C,0.6 °C,0.91 °C,0.32 °C,0.58 °C,0.87 °C,-0.31 °C
COc1ccc(COc2cc3oc(=O)c4cc(C(C)O)ccc4c3cc2OC)cc1 (stereo not given) [Palomid 529 (P529)],2.39 °C,1.07 °C,1.23 °C,0.19 °C,0.25 °C,0.51 °C,0.98 °C,1.87 °C,1.04 °C,0.5 °C,-0.8 °C,0.29 °C,0.37 °C,-0.47 °C,0.35 °C,0.19 °C,0.52 °C,0.78 °C,1.4 °C,0.32 °C
Cc1cnc(NC(=O)Nc2cc(Br)c(C)cc2OC[C@@H]2CNCCO2)cn1,0.95 °C,0.18 °C,0.72 °C,0.14 °C,0.03 °C,0.38 °C,0.19 °C,2.28 °C,0.85 °C,0.19 °C,2.48 °C,0.18 °C,0.38 °C,0.98 °C,0.74 °C,0.51 °C,2.11 °C,1.71 °C,0.59 °C,0.37 °C
COc1ccc(/C=C/C(=O)C2(C(=O)/C=C/c3ccc(OC)c(OC)c3)CCCCC2)cc1OC,2.18 °C,0.27 °C,0.41 °C,0.1 °C,0.3 °C,0.31 °C,0.4 °C,1.47 °C,0.46 °C,0.38 °C,1.45 °C,0.31 °C,0.85 °C,-0.65 °C,0.61 °C,0.8 °C,-0.01 °C,0.96 °C,0.14 °C,0.5 °C
COc1ccc(Cl)c(Nc2nc3ccccc3nc2NS(=O)(=O)c2cccc(NC(=O)C(C)(C)N)c2)c1 [Pilaralisib (XL147)],0.77 °C,3.02 °C,0.4 °C,2.27 °C,2 °C,1.26 °C,1.84 °C,0.06 °C,-0.43 °C,1.12 °C,1.06 °C,-0.18 °C,0.85 °C,2.37 °C,1.12 °C,1.09 °C,1.54 °C,2.89 °C,2.92 °C,1.52 °C
